Experiments:
[1] = test system: Human papillomavirus type 1a protein E7 (residues 44-93); experiment: HPV1a E7 fragment binders on microarrays, primary screen, biochemical, small-molecule microarray, residues 44-93, 635 nm fluorescence (AID 1108); settings: small-molecule microarray binding, fluorescence 635 nm; higher = more signal;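 also: E7 fragment applied at 1 µg/mL in TBST for 1 h at 4 C; score combines spot fluorescence with its signal to noise ratio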
[2] = modulators of HCV replicon luciferase signal, primary screen, HCV replication inhibitor project, Huh7 cells, luciferase reporter (AID 1109); settings: 48 h, higher = more signal;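 also: huh7 hepatoma cells harbouring a luciferase neomycin HCV replicon reporter; luciferase luminescence as measure of HCV replicon replication; test concentration not given here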
[3] = molecular target: Left-right determination factor 2 (Homo sapiens) (UniProt O00292); experiment: LEFTY2 binders on small-molecule microarrays, primary screen, biochemical, small-molecule microarray, 635 nm fluorescence scan (AID 1110); settings: LEFTY2 binding, higher = more signal
Sequence of Left-right determination factor 2 (Homo sapiens) (O00292 whole entry, looked up): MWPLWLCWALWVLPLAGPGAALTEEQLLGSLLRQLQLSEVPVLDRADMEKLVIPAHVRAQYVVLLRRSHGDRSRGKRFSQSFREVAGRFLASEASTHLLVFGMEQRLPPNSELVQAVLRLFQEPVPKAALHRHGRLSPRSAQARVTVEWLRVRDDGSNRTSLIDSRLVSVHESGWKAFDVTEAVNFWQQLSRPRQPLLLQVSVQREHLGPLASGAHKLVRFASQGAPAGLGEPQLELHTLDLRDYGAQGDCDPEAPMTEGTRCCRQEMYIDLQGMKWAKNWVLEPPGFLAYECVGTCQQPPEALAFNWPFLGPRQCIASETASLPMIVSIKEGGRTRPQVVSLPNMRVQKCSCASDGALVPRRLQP

[4] = molecular target: Calmodulin-1 (Homo sapiens) (UniProt P0DP23); experiment: CALM1 binders on microarrays, EGTA buffer, profiling panel, biochemical, small-molecule microarray, Cy5-labelled CALM1 (AID 1111); settings: Cy5-CALM1 binding fluorescence, higher = more signal;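 also: labelled calmodulin applied in Tris saline Tween buffer holding calcium plus EGTA and DTT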
[5] = molecular target: Calmodulin-1 (Homo sapiens) (UniProt P0DP23); experiment: calcium-bound CALM1 binders on microarrays, profiling panel, artefact control for SMM control-protein annotation, biochemical, small-molecule microarray, Cy5-labelled CALM1, plus calcium (AID 1112); settings: Cy5-CALM1 binding fluorescence, higher = more signal;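 also: score merges spot fluorescence with signal to noise from triplicate slides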
[6] = small-molecule microarray binders of probe aWnt5a, primary screen, biochemical, biotinylated probe, 635/667 nm fluorescence (AID 1113); settings: higher = more signal;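 also: score merges 667 nm fluorescence intensity with signal-to-noise per printed feature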
[7] = small-molecule microarray binders of probe aShh, primary screen, biochemical, biotinylated probe, 635/667 nm fluorescence (AID 1114); settings: higher = more signal;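 also: probe is biotin-labelled aShh protein from a stem cell growth factor screen; measures binding of labelled protein to compounds printed on the slide; score merges feature fluorescence at 667 nm with signal-to-noise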
[8] = small-molecule microarray binders of probe aNog, primary screen, biochemical, biotinylated probe, 635/667 nm fluorescence (AID 1115); settings: higher = more signal;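 also: probe is biotinylated aNog protein used at 0.15 µg/mL for 1 h at 4 C; z-score combines 667 nm fluorescence of each spot with its signal to noise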
[9] = molecular target: Torsin-1A-interacting protein 1 (Homo sapiens) (UniProt Q5JTV8); experiment: LAP1 binders from COS7 cell lysate, primary screen, small-molecule microarray, 635/667 nm fluorescence (AID 1116); settings: COS7-hLAP1 lysate binding, 635 nm fluorescence, higher = more signal
Sequence of Torsin-1A-interacting protein 1 (Homo sapiens) (Q5JTV8 whole entry, looked up): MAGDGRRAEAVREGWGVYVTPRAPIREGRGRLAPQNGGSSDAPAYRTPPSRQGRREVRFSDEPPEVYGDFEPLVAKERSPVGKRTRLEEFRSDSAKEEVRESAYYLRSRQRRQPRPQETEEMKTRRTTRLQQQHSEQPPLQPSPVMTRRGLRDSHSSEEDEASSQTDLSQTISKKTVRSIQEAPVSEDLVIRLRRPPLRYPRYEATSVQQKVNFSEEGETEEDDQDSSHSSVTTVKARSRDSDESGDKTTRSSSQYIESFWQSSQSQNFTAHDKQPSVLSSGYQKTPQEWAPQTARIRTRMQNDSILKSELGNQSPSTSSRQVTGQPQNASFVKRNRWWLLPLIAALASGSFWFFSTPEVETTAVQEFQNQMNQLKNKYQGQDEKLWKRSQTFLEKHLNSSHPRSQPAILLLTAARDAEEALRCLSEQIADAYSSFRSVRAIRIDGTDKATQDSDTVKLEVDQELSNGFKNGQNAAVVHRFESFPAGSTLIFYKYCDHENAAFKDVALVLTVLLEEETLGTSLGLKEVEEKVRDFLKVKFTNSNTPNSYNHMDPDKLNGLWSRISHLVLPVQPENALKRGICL

[10] = molecular target: Alpha-bungarotoxin (Bungarus multicinctus) (UniProt P60615); experiment: alpha-bungarotoxin binders on microarray, profiling panel, artefact control for SMM control protein annotation, biochemical, small-molecule microarray, Alexa647 label, 635/667 nm fluorescence (AID 1117); settings: alpha-BTX-A647 binding fluorescence, higher = more signal
Sequence of Alpha-bungarotoxin (Bungarus multicinctus) (P60615 whole entry, looked up): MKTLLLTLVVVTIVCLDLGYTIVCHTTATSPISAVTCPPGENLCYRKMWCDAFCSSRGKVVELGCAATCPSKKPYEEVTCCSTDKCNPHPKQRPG

## C=C(COC)C(=O)CC[C@@H](OC(=O)c1cccnc1)c1ccccc1OCCO
[1]
  composite z-score: -1.05
[2]
  z-score: -3.82
[3]
  composite z-score: 0.078
[4]
  composite z-score: -1.08
[5]
  composite z-score: -0.497
[6]
  composite z-score: -0.096
[7]
  composite z-score: -0.0553
[8]
  composite z-score: 0.412
[9]
  composite z-score: 0.519
[10]
  composite z-score: -0.387

## C=CCNC(=O)[C@H]1[C@@H]2C(=O)O[C@@H](c3ccccc3)[C@@H](c3ccccc3)N2[C@@H](c2ccc(O)cc2)[C@]12C(=O)N(C(=O)OCCOC)c1ccc(C#CCC(C(=O)OC)C(=O)OC)cc12
[1]
  composite z-score: 1.07
[2]
  z-score: -1.53
[3]
  composite z-score: 0.798
[4]
  composite z-score: 1.5
[5]
  composite z-score: 0.475
[6]
  composite z-score: -0.147
[7]
  composite z-score: -0.154
[8]
  composite z-score: 0.0213
[9]
  composite z-score: 1.48
[10]
  composite z-score: 0.201

## CC=CC(O)C1C=CC2C(=O)NC(=O)C2N1Nc1ccccn1 (stereo not given)
[1]
  composite z-score: 0.434
[2]
  z-score: 0.634
[3]
  composite z-score: 0.44
[4]
  composite z-score: -0.242
[5]
  composite z-score: -1.1
[6]
  composite z-score: -0.254
[7]
  composite z-score: -0.0211
[8]
  composite z-score: 0.342
[9]
  composite z-score: 0.372
[10]
  composite z-score: 0.439

## Cc1ccccc1C(O)C1C=CC2C(=O)N(c3ccccc3)C(=O)C2N1Nc1ccc([N+](=O)[O-])cc1 (stereo not given)
[1]
  composite z-score: 1.42
[2]
  z-score: -0.598
[3]
  composite z-score: 0.174
[4]
  composite z-score: 1.05
[5]
  composite z-score: 0.656
[6]
  composite z-score: -0.012
[7]
  composite z-score: 0.0684
[8]
  composite z-score: 1.63
[9]
  composite z-score: 2.03
[10]
  composite z-score: 0.625

## CC(C)OC(=O)CC(=O)CC(O)c1ccc([N+](=O)[O-])cc1 (stereo not given)
[1]
  composite z-score: 1.13
[2]
  z-score: -0.601
[3]
  composite z-score: -0.698
[4]
  composite z-score: -0.759
[5]
  composite z-score: -0.833
[6]
  composite z-score: 0.093
[7]
  composite z-score: 0.163
[8]
  composite z-score: 0.431
[9]
  composite z-score: 0.47
[10]
  composite z-score: -0.292

## CCCNC(=O)[C@@]1(Sc2ccc(C)cc2)CC(=O)N(C2CCCCC2)[C@@H]1c1ccc(CO)cc1I
[1]
  composite z-score: 0.0411
[2]
  z-score: -2.45
[3]
  composite z-score: -0.153
[4]
  composite z-score: 1.42
[5]
  composite z-score: 0.86
[6]
  composite z-score: -0.0242
[7]
  composite z-score: 0.768
[8]
  composite z-score: 0.757
[9]
  composite z-score: 0.982
[10]
  composite z-score: 0.231

## CC(C)[C@H]1NC(=O)[C@@]23C(=O)N[C@@H](Cc4ccccc4)C2[C@H](C)[C@@]2(C)O[C@H]2C3/C=C/CCC/C=C/CNC(=O)[C@H](Cc2ccccc2)NC1=O (stereo not given in full)
[1]
  composite z-score: 1.41
[2]
  z-score: -0.565
[3]
  composite z-score: -0.0883
[4]
  composite z-score: -0.773
[5]
  composite z-score: -0.806
[6]
  composite z-score: -0.148
[7]
  composite z-score: -0.156
[8]
  composite z-score: -0.455
[9]
  composite z-score: -0.148
[10]
  composite z-score: -0.498

## C=C(CCCC)C(=O)CC[C@H](OC(C)=O)c1ccc(OCCO)cc1
[1]
  composite z-score: -0.319
[2]
  z-score: -2.73
[3]
  composite z-score: -0.0558
[4]
  composite z-score: -0.0294
[5]
  composite z-score: -0.92
[6]
  composite z-score: -0.102
[7]
  composite z-score: -0.262
[8]
  composite z-score: 0.0989
[9]
  composite z-score: -0.346
[10]
  composite z-score: 0.657

## CC1(C)C(=O)C(c2ccccc2)=C2CN3C(=O)N(CCc4ccccc4)C(=O)C3(Cc3ccc(F)cc3)C=C21 (stereo not given)
[1]
  composite z-score: 0.754
[2]
  z-score: -1.47
[3]
  composite z-score: -1.24
[4]
  composite z-score: 1.11
[5]
  composite z-score: 0.725
[6]
  composite z-score: 0.317
[7]
  composite z-score: 0.717
[8]
  composite z-score: 1.8
[9]
  composite z-score: 0.551
[10]
  composite z-score: 0.273

## Cc1ccc([C@H]2C(C(=O)O)=C[C@@H](C(C)(C)C)N2S(=O)(=O)c2ccc(C)cc2)cc1
[1]
  composite z-score: 1.41
[2]
  z-score: 0.0372
[3]
  composite z-score: 0.326
[4]
  composite z-score: 1.94
[5]
  composite z-score: 0.516
[6]
  composite z-score: 0.058
[7]
  composite z-score: 0.348
[8]
  composite z-score: 1.34
[9]
  composite z-score: 1.4
[10]
  composite z-score: 1.43

## CCOC(=O)C1=CCC(c2ccccc2)N(S(=O)(=O)c2ccc([N+](=O)[O-])cc2)C1 (stereo not given)
[1]
  composite z-score: 0.992
[2]
  z-score: -1.93
[3]
  composite z-score: -0.276
[4]
  composite z-score: -0.36
[5]
  composite z-score: -0.0871
[6]
  composite z-score: -0.147
[7]
  composite z-score: 0.0048
[8]
  composite z-score: -0.425
[9]
  composite z-score: 0.853
[10]
  composite z-score: -0.165

## C=C(COC)/C(=C/C[C@@H](OC(=O)c1ccncc1)c1ccccc1OCCO)c1cc(C(=O)OC)ccc1OC
[1]
  composite z-score: -0.553
[2]
  z-score: -2.5
[3]
  composite z-score: -0.934
[4]
  composite z-score: -0.188
[5]
  composite z-score: -0.66
[6]
  composite z-score: -0.107
[7]
  composite z-score: -0.0849
[8]
  composite z-score: 0.0471
[9]
  composite z-score: 0.332
[10]
  composite z-score: -0.626

## O=C(NCCN1CCOCC1)[C@@H]1c2ccccc2C(=O)N(Cc2ccccc2)[C@H]1c1ccc(CO)cc1
[1]
  composite z-score: -0.639
[2]
  z-score: -0.887
[3]
  composite z-score: -1.45
[4]
  composite z-score: 0.446
[5]
  composite z-score: -1
[6]
  composite z-score: -0.219
[7]
  composite z-score: 0.214
[8]
  composite z-score: -0.224
[9]
  composite z-score: -1.47
[10]
  composite z-score: -1.06

## CN(C)C(=O)[C@@]1(Cc2ccccc2N=[N+]=[N-])N=C(c2ccc(OCCCO)cc2)O[C@H]1c1ccccc1
[1]
  composite z-score: 0.0896
[2]
  z-score: -2.52
[3]
  composite z-score: 0.123
[4]
  composite z-score: 2.4
[5]
  composite z-score: 1.09
[6]
  composite z-score: 0.103
[7]
  composite z-score: -0.0022
[8]
  composite z-score: -0.743
[9]
  composite z-score: 1.32
[10]
  composite z-score: 2.17

## O=C(O)[C@H]1C[C@H]2C(=O)N[C@@H](Cc3ccccc3)C(=O)N2[C@H]1c1cccc(OCCO)c1
[1]
  composite z-score: 0.0635
[2]
  z-score: 4.5
[3]
  composite z-score: 0.978
[4]
  composite z-score: -0.309
[5]
  composite z-score: -0.411
[6]
  composite z-score: 0.0079
[7]
  composite z-score: -0.214
[8]
  composite z-score: 0.185
[9]
  composite z-score: 0.543
[10]
  composite z-score: 0.366

## CC(CO)N1C(=O)[C@@H]2[C@H]3C(=O)OCC=C[C@H]3OC23C=CCN(c2ccc(Cl)cc2)C(=O)[C@@H]13 (stereo not given in full)
[1]
  composite z-score: -0.716
[2]
  z-score: -0.205
[3]
  composite z-score: -2.63
[4]
  composite z-score: -0.669
[5]
  composite z-score: -0.934
[6]
  composite z-score: -0.178
[7]
  composite z-score: 1.71
[8]
  composite z-score: -0.273
[9]
  composite z-score: -1.67
[10]
  composite z-score: -1.94

## COc1cc(NN2C(C(O)C3CCCCC3)C=CC3C(=O)N(c4ccccc4)C(=O)C32)cc(OC)c1OC (stereo not given)
[1]
  composite z-score: 1.05
[2]
  z-score: -1.1
[3]
  composite z-score: -0.79
[4]
  composite z-score: 2.13
[5]
  composite z-score: 1.23
[6]
  composite z-score: 0.141
[7]
  composite z-score: -0.11
[8]
  composite z-score: 0.658
[9]
  composite z-score: 1.5
[10]
  composite z-score: 1.98

## COc1cc2c(cc1OC)CN(C(=O)[C@@H]1[C@H]3C(=O)O[C@H](c4ccccc4)[C@H](c4ccccc4)N3[C@H](c3ccc(O)cc3)[C@@]13C(=O)Nc1ccc(C#CCCO)cc13)CC2
[1]
  composite z-score: 1.12
[2]
  z-score: -1.09
[3]
  composite z-score: 0.686
[4]
  composite z-score: 0.758
[5]
  composite z-score: -0.224
[6]
  composite z-score: -0.0538
[7]
  composite z-score: -0.11
[8]
  composite z-score: -0.102
[9]
  composite z-score: 0.678
[10]
  composite z-score: 0.319
